Holding throughout (assay): DAPPL (digital affinity profiling via proximity ligation, sequencing); 10 mM Tris-HCl pH 7.5, 50 mM NaCl, 1 mM DTT, 4% glycerol, room temperature, 30 min; GST-TFs on glutathione beads, 16-mer random dsDNA library, 0.1% formaldehyde crosslink after washing; high values mean tight binding
The target of one assay is T1, FEV (Homo sapiens, UniProt Q99581 1-238).
T1 sequence: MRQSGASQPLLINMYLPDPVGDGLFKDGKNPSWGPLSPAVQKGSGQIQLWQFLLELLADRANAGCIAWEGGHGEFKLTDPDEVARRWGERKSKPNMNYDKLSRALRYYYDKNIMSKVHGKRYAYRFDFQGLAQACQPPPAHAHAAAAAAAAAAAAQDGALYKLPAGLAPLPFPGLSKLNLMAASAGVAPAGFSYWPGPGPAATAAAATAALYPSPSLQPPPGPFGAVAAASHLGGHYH
The conditions noted are these: protein: recombinant; tags: N-terminal GST; dsDNA, one strand shown. A digest of the protocol:
(§1)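 Binding signal is each hexamer's read frequency for a factor divided by its frequency in the tag-only sample. The factors were GST-fused human transcription factors from yeast, captured on glutathione beads, DNA-barcoded and pooled with that sample. Pools were incubated with 200 nmole of a random double-stranded 16-mer DNA library in Tris/NaCl/DTT/glycerol buffer at room temperature for 30 min, then washed, crosslinked with 0.1% formaldehyde, proximity-ligated with BsaI/T4 ligase (1 h, 37 °C), PCR-amplified and sequenced on an Illumina NextSeq500.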

In another assay the target is ETV5 (Homo sapiens, UniProt P41161 1-510). Conditions: protein: recombinant; tags: N-terminal GST; dsDNA, one strand shown. The method, boiled down: as §1
In the next assay the target is HSF1 (Homo sapiens, UniProt Q00613 1-529). The conditions noted are these: protein: recombinant; tags: N-terminal GST; chain copies: 3; dsDNA, one strand shown. A digest of the protocol: as §1
The target in a further assay is T2, SPIC (Homo sapiens, UniProt Q8N5J4 1-248).
T2 sequence: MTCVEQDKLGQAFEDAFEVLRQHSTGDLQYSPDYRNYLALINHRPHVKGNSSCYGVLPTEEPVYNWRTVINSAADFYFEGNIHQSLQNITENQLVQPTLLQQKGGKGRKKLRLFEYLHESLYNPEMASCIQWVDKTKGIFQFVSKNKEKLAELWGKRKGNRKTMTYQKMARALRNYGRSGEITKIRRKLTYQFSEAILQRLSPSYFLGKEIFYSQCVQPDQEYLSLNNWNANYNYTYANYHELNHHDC
Conditions: protein: recombinant; tags: N-terminal GST; dsDNA, one strand shown. The method, boiled down:
as §1

The target in the next assay is ELF4 (Homo sapiens, UniProt Q99607 1-663). Conditions: protein: recombinant; tags: N-terminal GST; dsDNA, one strand shown. The method, boiled down:
as §1

The target in the next assay is T3, ELK4 (Homo sapiens, UniProt P28324-2 1-405).
T3 sequence: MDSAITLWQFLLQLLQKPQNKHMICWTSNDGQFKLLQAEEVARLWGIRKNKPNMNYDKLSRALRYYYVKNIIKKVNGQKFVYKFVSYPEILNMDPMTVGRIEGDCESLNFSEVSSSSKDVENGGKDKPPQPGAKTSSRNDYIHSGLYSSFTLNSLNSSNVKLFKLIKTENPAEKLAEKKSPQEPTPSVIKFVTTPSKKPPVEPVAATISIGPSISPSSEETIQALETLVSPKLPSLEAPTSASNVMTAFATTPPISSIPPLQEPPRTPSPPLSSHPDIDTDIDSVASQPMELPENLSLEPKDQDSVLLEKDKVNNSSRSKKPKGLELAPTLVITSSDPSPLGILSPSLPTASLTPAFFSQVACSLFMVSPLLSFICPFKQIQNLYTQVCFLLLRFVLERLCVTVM
The conditions noted are these: protein: recombinant; tags: N-terminal GST; dsDNA, one strand shown. A digest of the protocol: as §1

The next assay concerns the target T4, ETV2 (Homo sapiens, UniProt O00321 1-342).
T4 sequence: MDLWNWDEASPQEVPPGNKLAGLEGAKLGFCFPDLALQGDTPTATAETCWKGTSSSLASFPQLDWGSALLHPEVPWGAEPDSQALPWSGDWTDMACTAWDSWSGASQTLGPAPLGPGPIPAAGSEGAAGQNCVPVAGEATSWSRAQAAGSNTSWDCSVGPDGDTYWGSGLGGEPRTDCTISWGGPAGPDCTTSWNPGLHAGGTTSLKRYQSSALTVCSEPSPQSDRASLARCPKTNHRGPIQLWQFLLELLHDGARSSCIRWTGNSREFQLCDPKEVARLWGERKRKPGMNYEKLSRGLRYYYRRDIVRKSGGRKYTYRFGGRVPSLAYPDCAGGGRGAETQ
The conditions noted are these: protein: recombinant; tags: N-terminal GST; dsDNA, one strand shown. A digest of the protocol:
as §1

Another assay has as its target T5, ELF3 (Homo sapiens, UniProt P78545 1-371).
T5 sequence: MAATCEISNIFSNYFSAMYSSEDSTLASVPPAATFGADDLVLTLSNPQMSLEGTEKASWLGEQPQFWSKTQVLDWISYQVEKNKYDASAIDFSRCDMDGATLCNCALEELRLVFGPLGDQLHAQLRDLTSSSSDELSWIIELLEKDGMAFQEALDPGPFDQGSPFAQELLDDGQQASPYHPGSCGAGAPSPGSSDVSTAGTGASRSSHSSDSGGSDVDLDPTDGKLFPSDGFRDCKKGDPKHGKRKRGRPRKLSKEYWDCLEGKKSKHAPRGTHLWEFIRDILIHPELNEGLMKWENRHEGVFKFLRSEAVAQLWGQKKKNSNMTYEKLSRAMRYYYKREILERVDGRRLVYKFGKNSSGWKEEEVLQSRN
The conditions noted are these: protein: recombinant; tags: N-terminal GST; dsDNA, one strand shown. A digest of the protocol: as §1

The target in another assay is CRX (Homo sapiens, UniProt O43186 1-299). The conditions noted are these: protein: recombinant; tags: N-terminal GST; dsDNA, one strand shown. A digest of the protocol:
as §1

The target in the next assay is ETV1 (Homo sapiens, UniProt P50549 1-477). Conditions: protein: recombinant; tags: N-terminal GST; dsDNA, one strand shown. The method, boiled down:
as §1

The target of a further assay is T6, ERF (Homo sapiens, UniProt P50548 1-548).
T6 sequence: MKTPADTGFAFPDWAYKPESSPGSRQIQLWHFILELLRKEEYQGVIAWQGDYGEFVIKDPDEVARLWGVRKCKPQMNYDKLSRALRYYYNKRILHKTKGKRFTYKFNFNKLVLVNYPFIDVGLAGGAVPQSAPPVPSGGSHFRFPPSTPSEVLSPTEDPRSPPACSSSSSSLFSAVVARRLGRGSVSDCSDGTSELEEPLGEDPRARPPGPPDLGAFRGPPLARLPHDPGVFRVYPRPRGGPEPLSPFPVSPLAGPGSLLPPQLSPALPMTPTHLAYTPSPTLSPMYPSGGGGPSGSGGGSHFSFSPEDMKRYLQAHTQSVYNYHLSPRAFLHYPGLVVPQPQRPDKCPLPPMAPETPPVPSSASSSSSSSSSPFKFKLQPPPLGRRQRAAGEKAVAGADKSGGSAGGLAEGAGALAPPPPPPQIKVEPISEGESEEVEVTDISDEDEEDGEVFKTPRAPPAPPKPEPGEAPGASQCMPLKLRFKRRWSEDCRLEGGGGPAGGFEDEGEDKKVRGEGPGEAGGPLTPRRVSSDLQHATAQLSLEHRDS
The conditions noted are these: protein: recombinant; tags: N-terminal GST; dsDNA, one strand shown. A digest of the protocol:
as §1

A further assay concerns the target T7, ETV3L (Homo sapiens, UniProt Q6ZN32 1-361).
T7 sequence: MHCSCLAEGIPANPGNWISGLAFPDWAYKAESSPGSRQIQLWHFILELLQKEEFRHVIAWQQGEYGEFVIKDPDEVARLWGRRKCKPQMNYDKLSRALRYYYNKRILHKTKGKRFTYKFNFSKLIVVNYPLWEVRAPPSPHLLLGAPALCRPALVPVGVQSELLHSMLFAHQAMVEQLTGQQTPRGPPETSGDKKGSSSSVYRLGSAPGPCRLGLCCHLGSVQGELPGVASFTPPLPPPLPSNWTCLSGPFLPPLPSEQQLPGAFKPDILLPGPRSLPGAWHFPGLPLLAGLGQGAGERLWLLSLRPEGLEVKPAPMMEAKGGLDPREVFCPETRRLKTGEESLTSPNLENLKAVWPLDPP
Conditions: protein: recombinant; tags: N-terminal GST; dsDNA, one strand shown. The method, boiled down:
as §1

Another assay deals with T8, ETS2 (Homo sapiens, UniProt P15036 1-469).
T8 sequence: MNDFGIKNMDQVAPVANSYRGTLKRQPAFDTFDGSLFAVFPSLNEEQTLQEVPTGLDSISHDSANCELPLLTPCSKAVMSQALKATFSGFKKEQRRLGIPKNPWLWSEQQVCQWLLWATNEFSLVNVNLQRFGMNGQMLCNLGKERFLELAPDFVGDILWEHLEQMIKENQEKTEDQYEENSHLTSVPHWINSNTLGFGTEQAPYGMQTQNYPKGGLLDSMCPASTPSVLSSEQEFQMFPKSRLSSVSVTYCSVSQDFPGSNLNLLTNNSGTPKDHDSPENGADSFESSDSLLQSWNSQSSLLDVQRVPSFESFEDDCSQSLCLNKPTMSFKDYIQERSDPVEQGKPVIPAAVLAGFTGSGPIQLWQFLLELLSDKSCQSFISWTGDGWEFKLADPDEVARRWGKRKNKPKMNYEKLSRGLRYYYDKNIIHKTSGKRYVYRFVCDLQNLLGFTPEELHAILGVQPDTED
The conditions noted are these: protein: recombinant; tags: N-terminal GST; dsDNA, one strand shown. The method, boiled down: as §1

In a further assay the target is T9, SPDEF (Homo sapiens, UniProt O95238 1-335).
T9 sequence: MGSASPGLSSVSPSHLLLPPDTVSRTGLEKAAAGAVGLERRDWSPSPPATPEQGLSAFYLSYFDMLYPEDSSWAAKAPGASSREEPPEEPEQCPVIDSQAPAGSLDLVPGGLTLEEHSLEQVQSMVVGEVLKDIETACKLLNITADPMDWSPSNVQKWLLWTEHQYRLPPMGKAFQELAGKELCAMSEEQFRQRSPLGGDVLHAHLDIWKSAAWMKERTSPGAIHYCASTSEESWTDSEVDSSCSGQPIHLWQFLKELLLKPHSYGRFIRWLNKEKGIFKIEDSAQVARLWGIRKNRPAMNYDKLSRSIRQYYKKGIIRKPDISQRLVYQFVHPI
Conditions: protein: recombinant; tags: N-terminal GST; dsDNA, one strand shown. The method, boiled down:
as §1

The next assay deals with T10, ETV7 (Homo sapiens, UniProt Q9Y603 1-341).
T10 sequence: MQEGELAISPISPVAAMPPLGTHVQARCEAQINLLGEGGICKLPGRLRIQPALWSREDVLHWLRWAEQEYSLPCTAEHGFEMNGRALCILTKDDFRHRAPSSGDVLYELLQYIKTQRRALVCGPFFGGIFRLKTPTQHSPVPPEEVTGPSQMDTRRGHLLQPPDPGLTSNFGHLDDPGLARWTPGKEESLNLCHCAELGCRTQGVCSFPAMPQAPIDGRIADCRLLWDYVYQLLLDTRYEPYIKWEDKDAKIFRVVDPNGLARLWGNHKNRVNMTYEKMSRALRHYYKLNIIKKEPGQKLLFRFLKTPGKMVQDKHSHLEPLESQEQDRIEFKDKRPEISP
Conditions: protein: recombinant; tags: N-terminal GST; dsDNA, one strand shown. A digest of the protocol:
as §1

The target of the next assay is T11, ELF5 (Homo sapiens, UniProt Q9UKW6-2 1-255).
T11 sequence: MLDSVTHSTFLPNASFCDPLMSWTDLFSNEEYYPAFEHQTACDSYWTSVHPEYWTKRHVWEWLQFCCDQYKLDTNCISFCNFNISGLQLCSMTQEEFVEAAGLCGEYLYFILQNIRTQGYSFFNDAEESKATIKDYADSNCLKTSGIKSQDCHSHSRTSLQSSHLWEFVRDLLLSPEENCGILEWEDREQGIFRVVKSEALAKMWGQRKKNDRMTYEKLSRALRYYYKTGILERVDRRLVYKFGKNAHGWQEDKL
Conditions: protein: recombinant; tags: N-terminal GST; dsDNA, one strand shown. The method, boiled down:
as §1

The target of the next assay is T12, ETV3 (Homo sapiens, UniProt P41162-2 1-143).
T12 sequence: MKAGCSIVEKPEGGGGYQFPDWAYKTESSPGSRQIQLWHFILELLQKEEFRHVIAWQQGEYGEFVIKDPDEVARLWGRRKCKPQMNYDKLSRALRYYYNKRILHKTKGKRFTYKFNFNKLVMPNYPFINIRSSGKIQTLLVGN
Conditions: protein: recombinant; tags: N-terminal GST; dsDNA, one strand shown. The method, boiled down:
as §1

The target in the next assay is ETV6 (Homo sapiens, UniProt P41212 1-452). The conditions noted are these: protein: recombinant; tags: N-terminal GST; dsDNA, one strand shown. The method, boiled down: as §1
Chain of ETV6 (P41212 whole entry): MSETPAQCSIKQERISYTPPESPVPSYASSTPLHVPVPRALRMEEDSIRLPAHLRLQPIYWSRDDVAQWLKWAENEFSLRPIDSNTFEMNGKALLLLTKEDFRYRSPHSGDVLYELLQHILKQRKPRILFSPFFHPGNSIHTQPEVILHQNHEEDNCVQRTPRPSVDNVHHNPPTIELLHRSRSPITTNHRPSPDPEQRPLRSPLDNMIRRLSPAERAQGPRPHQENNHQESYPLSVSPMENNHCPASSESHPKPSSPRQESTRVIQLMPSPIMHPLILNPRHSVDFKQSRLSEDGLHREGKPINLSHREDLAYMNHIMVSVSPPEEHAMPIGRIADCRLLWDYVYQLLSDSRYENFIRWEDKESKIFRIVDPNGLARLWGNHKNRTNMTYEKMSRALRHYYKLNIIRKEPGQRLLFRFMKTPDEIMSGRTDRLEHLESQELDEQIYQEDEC

Chain of CRX (O43186 whole entry): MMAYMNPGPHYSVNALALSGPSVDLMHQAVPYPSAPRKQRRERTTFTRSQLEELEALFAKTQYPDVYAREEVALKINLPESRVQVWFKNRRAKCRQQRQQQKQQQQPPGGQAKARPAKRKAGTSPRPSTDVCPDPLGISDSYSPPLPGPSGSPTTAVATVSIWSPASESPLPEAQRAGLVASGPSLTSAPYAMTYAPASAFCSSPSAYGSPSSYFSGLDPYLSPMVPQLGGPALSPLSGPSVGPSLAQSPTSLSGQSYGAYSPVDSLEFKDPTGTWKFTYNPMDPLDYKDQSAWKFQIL
Chain of ETV5 (P41161 whole entry): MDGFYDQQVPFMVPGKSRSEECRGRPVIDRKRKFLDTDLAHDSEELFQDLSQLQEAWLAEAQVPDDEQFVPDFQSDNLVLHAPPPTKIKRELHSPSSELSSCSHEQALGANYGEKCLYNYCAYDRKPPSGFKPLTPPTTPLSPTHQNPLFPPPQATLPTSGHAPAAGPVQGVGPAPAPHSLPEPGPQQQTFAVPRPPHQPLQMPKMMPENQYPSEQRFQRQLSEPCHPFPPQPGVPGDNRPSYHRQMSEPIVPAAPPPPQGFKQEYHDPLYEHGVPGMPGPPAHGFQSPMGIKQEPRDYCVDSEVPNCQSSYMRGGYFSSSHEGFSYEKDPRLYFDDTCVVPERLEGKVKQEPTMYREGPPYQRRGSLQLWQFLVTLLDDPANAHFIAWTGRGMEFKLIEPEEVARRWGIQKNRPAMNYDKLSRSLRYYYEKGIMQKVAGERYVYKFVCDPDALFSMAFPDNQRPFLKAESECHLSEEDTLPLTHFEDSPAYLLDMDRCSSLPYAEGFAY
Chain of ELF4 (Q99607 whole entry): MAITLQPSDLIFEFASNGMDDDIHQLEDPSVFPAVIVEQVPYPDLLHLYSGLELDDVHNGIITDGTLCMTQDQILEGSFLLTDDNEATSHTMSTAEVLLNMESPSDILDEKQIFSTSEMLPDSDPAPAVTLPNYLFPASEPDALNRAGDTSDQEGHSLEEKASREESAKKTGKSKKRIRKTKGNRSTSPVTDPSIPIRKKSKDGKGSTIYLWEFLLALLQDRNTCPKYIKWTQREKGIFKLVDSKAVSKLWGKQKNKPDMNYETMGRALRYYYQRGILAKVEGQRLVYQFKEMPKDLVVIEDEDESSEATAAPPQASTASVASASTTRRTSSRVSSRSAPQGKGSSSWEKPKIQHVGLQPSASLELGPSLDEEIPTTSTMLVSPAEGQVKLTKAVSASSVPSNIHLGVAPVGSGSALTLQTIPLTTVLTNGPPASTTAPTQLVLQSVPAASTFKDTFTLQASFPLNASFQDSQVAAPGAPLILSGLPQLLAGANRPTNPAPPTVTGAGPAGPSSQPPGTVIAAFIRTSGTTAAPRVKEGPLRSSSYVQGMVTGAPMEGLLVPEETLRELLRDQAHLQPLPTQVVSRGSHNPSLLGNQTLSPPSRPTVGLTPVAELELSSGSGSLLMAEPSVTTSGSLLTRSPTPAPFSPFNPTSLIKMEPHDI
Chain of HSF1 (Q00613 whole entry): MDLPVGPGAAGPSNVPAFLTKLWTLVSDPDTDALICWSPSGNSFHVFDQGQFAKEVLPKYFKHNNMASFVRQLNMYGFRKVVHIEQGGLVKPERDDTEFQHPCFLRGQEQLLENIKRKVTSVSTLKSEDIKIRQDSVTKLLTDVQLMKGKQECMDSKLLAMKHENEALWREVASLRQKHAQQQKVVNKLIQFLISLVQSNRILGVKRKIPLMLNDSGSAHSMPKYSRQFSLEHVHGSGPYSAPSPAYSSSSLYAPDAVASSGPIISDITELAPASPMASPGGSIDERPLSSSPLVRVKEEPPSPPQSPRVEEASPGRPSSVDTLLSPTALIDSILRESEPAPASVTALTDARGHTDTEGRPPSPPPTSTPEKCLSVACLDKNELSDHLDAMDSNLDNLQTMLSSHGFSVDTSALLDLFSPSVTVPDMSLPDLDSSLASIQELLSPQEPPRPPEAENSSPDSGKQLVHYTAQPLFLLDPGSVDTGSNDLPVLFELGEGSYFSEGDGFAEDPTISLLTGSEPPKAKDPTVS
Chain of ETV1 (P50549 whole entry): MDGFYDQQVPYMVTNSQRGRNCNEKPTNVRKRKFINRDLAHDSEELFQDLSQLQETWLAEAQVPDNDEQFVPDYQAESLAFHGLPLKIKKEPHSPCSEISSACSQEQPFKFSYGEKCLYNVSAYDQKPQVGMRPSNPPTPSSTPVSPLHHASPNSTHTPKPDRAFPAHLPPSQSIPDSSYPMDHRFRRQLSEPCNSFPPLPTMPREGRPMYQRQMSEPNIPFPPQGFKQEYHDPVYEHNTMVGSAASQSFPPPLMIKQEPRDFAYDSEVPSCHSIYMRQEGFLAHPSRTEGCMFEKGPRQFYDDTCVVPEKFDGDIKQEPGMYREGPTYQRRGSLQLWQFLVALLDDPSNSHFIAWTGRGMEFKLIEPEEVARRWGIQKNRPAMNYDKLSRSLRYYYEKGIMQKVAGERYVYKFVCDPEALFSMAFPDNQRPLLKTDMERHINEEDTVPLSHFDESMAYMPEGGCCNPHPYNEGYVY

Take GATCTC: the binding signal was 1.2 fold enrichment (6-mer frequency, TF over GST control) with FEV; 1.27 fold enrichment (6-mer frequency, TF over GST control) with ETV5; 1.42 fold enrichment (6-mer frequency, TF over GST control) with HSF1; 1.26 fold enrichment (6-mer frequency, TF over GST control) with SPIC; 1.3 fold enrichment (6-mer frequency, TF over GST control) in the assay with ELF4; 1.22 fold enrichment (6-mer frequency, TF over GST control) with ELK4. The binding signal in the assay with ETV2 is 1.3 fold enrichment (6-mer frequency, TF over GST control); with ELF3, 1.23 fold enrichment (6-mer frequency, TF over GST control); with CRX, 1.46 fold enrichment (6-mer frequency, TF over GST control); in the assay with ETV1 it was 1.35 fold enrichment (6-mer frequency, TF over GST control); with ERF, 1.22 fold enrichment (6-mer frequency, TF over GST control); in the assay with ETV3L, 1.25 fold enrichment (6-mer frequency, TF over GST control). The binding signal with ETS2 is 1.31 fold enrichment (6-mer frequency, TF over GST control); in the assay with SPDEF, 1.42 fold enrichment (6-mer frequency, TF over GST control); with ETV7, 1.29 fold enrichment (6-mer frequency, TF over GST control); with ELF5 it was 1.21 fold enrichment (6-mer frequency, TF over GST control); in the assay with ETV3 it was 1.29 fold enrichment (6-mer frequency, TF over GST control); with ETV6, 1.15 fold enrichment (6-mer frequency, TF over GST control).
